# Measured values reported in PubChem BioAssay (NCI).
# Compounds without any hit were thinned out: in the full panel of roughly 79,000, 15% have a hit. A number with no mark means an inactive call. Activity calls are given as the source filed them. No stated cut-off is given here; in the data, active means growth inhibition above about 70%; inactive means the rest.
# Tests used:
# [1] = NCI Yeast Anticancer Drug Screen. Data for the rad52 strain (AID 147);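 further: 0% = growth of vehicle-treated control cultures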; details: S. cerevisiae rad52 mutant growth inhibition, active compounds read high
# Procedure, shortened: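 Screen used a yeast mutant impaired in DNA repair. After compound exposure, growth was measured. Values reflect inhibition compared with vehicle-treated cells.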
# [2] = NCI Yeast Anticancer Drug Screen. Data for the wt1 strain (AID 149);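 further: 0% = growth of vehicle-treated wt1 cultures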; details: S. cerevisiae wt1 strain (SPY 50644) growth inhibition, active compounds read high
# Procedure, shortened: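 Compounds are added to wt1 yeast cultures. Growth is then measured. Inhibition is expressed relative to vehicle-treated controls.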
# [3] = NCI Yeast Anticancer Drug Screen. Data for the rad50EPP+ strain (AID 151);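 further: 0% = growth of vehicle-treated control cultures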; details: S. cerevisiae rad50 mutant strain, active compounds read high
# Procedure, shortened: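 Exposing the rad50EPP+ strain to each compound, growth was compared with vehicle-only cultures to give inhibition.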
# [4] = NCI Yeast Anticancer Drug Screen. Data for the mgt1 strain (AID 153); details: S. cerevisiae mgt1 mutant growth inhibition, active compounds read high
# Procedure, shortened: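 Genetically defined yeast (mgt1) treated with compound; inhibition of growth expressed against vehicle-treated controls.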
# [5] = NCI Yeast Anticancer Drug Screen. Data for the rad50 strain (AID 155);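 further: 0% = growth of vehicle-only cultures of the same strain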; details: S. cerevisiae rad50 strain growth inhibition, active compounds read high
# Procedure, shortened: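 Inhibition values express reduced yeast growth in compound-treated cultures relative to vehicle-treated controls.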
# [6] = NCI Yeast Anticancer Drug Screen. Data for the mec2-1 strain (AID 157); details: S. cerevisiae mec2-1 strain, active compounds read high
# Procedure, shortened: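 Readout is yeast growth inhibition, normalised to vehicle-treated controls, in the mec2-1 strain exposed to compound.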
# [7] = NCI Yeast Anticancer Drug Screen. Data for the rad14 strain (AID 159);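 further: 0% = growth of vehicle-treated control cultures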; details: S. cerevisiae rad14 strain growth inhibition, active compounds read high
# Procedure, shortened: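 A mutant yeast strain defective in DNA damage repair is treated with compound; inhibition of its growth is scored against untreated, vehicle-exposed cultures.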
# [8] = NCI Yeast Anticancer Drug Screen. Data for the sgs1 mgt1 strain (AID 161);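 further: 0% = growth of cultures given vehicle only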; details: S. cerevisiae sgs1 mgt1 strain, active compounds read high
# Procedure, shortened: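 Yeast cells carrying a defined DNA-repair defect were exposed to test compounds. Growth inhibition was measured relative to vehicle-treated controls.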
# [9] = NCI Yeast Anticancer Drug Screen. Data for the CLN2oe strain (AID 163);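 further: 0% = growth of vehicle-only control cultures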; details: S. cerevisiae CLN2oe strain, active compounds read high
# Procedure, shortened: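 Values reflect how much compound exposure reduced yeast growth, referenced to vehicle-exposed cells. Assay organism is a strain with a defined genetic change affecting cell-cycle control.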
# [10] = NCI Yeast Anticancer Drug Screen. Data for the cln2 rad14 strain (AID 165);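 further: 0% = growth equal to vehicle treated cultures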; details: S. cerevisiae cln2 rad14 strain, active compounds read high
# Procedure, shortened: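 Relative to vehicle controls, growth inhibition of compound-treated cln2 rad14 yeast was recorded.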
# [11] = NCI Yeast Anticancer Drug Screen. Data for the bub3 strain (AID 167); details: S. cerevisiae bub3 mutant strain, active compounds read high
# Procedure, shortened: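 Steps: expose the mutant yeast strain to compound; grow alongside vehicle-treated cultures; measure growth; express inhibition against the vehicle cultures.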
# [12] = NCI Yeast Anticancer Drug Screen. Data for the wt2 strain (AID 169);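 further: 0% = growth of vehicle-treated yeast cultures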; details: S. cerevisiae wt2 strain growth inhibition, active compounds read high
# Procedure, shortened: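 Values express reduction in yeast growth under compound treatment, referenced to vehicle-treated cells.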
# [13] = NCI Yeast Anticancer Drug Screen. Data for the mlh1 strain (AID 171);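 further: 0% = growth of vehicle-treated control cultures of the same strain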; details: S. cerevisiae mlh1 strain growth inhibition, active compounds read high
# Procedure, shortened: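 Steps: expose the defined-mutant yeast strain to compound; expose a parallel culture to vehicle; measure growth; express compound effect as inhibition relative to the vehicle culture.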
# [14] = NCI Yeast Anticancer Drug Screen. Data for the sgs1 strain (AID 173);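 further: 0% = growth of vehicle-only control cultures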; details: S. cerevisiae sgs1 mutant, active compounds read high
# Procedure, shortened: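 Treat defined-mutant yeast with compound; measure growth; calculate inhibition relative to vehicle-treated cells.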
# [15] = NCI Yeast Anticancer Drug Screen. Data for the mlh1 rad18 strain (AID 175); details: S. cerevisiae mlh1 rad18 strain growth inhibition, active compounds read high
# Procedure, shortened: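 Test agents were incubated with a yeast strain of defined genotype (DNA damage repair defect). Inhibition of growth was derived by comparison with vehicle-exposed cultures.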
# [16] = NCI Yeast Anticancer Drug Screen. Data for the rad18 strain (AID 177); details: S. cerevisiae rad18 mutant growth inhibition, active compounds read high
# Procedure, shortened: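 A genetically defined yeast mutant impaired in DNA damage repair was treated with test compounds, then its growth was measured against cultures receiving vehicle alone.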
# [17] = at 5.0 µM (retest, dose inferred, filed as 0.5)
# [18] = at 50.0 µM (retest, dose inferred, filed as 5.0)
compound,measurement,setting,value
CCCCCCCCCC(=O)N(CCC)CCC,growth inhibition,[1]; at 1.2 µM,-11%
same,growth inhibition,[1]; at 3.7 µM,-15%
same,growth inhibition,[1]; at 11.0 µM,-19%
same,growth inhibition,[1]; at 33.0 µM,42%
same,growth inhibition,[1]; at 100.0 µM,96% (active)
same,growth inhibition,[2]; at 1.2 µM,-10%
same,growth inhibition,[2]; at 3.7 µM,-10%
same,growth inhibition,[2]; at 11.0 µM,-17%
same,growth inhibition,[2]; at 33.0 µM,79% (active)
same,growth inhibition,[2]; at 100.0 µM,98% (active)
same,growth inhibition,[3]; at 1.2 µM,1%
same,growth inhibition,[3]; at 3.7 µM,9%
same,growth inhibition,[3]; at 11.0 µM,11%
same,growth inhibition,[3]; at 33.0 µM,43%
same,growth inhibition,[3]; at 100.0 µM,77% (active)
same,growth inhibition,[4]; at 1.2 µM,-14%
same,growth inhibition,[4]; at 3.7 µM,-20%
same,growth inhibition,[4]; at 11.0 µM,-25%
same,growth inhibition,[4]; at 33.0 µM,0%
same,growth inhibition,[4]; at 100.0 µM,96% (active)
same,growth inhibition,[5]; at 1.2 µM,2%
same,growth inhibition,[5]; at 3.7 µM,-8%
same,growth inhibition,[5]; [17],97% (active)
same,growth inhibition,[5]; at 11.0 µM,-2%
same,growth inhibition,[5]; at 33.0 µM,48%
same,growth inhibition,[5]; [18],96% (active)
same,growth inhibition,[5]; at 50.0 µM,90.9% (active)
same,growth inhibition,[5]; at 100.0 µM,97% (active)
same,growth inhibition,[6]; at 1.2 µM,-4%
same,growth inhibition,[6]; at 3.7 µM,1%
same,growth inhibition,[6]; [17],97% (active)
same,growth inhibition,[6]; at 11.0 µM,-15%
same,growth inhibition,[6]; at 33.0 µM,73% (active)
same,growth inhibition,[6]; [18],98% (active)
same,growth inhibition,[6]; at 50.0 µM,93.3% (active)
same,growth inhibition,[6]; at 100.0 µM,97% (active)
same,growth inhibition,[7]; at 1.2 µM,-9%
same,growth inhibition,[7]; at 3.7 µM,-6%
same,growth inhibition,[7]; at 11.0 µM,-15%
same,growth inhibition,[7]; at 33.0 µM,29%
same,growth inhibition,[7]; at 100.0 µM,97% (active)
same,growth inhibition,[8]; [17],-38%
same,growth inhibition,[8]; [18],56%
same,growth inhibition,[8]; at 50.0 µM,92.9% (active)
same,growth inhibition,[9]; at 1.2 µM,3%
same,growth inhibition,[9]; at 3.7 µM,-2%
same,growth inhibition,[9]; at 11.0 µM,0%
same,growth inhibition,[9]; at 33.0 µM,45%
same,growth inhibition,[9]; at 100.0 µM,98% (active)
same,growth inhibition,[10]; [17],48%
same,growth inhibition,[10]; [18],65%
same,growth inhibition,[10]; at 50.0 µM,91.1% (active)
same,growth inhibition,[11]; at 1.2 µM,-29%
same,growth inhibition,[11]; at 3.7 µM,-27%
same,growth inhibition,[11]; [17],-7%
same,growth inhibition,[11]; at 11.0 µM,-37%
same,growth inhibition,[11]; at 33.0 µM,67%
same,growth inhibition,[11]; [18],73% (active)
same,growth inhibition,[11]; at 50.0 µM,92% (active)
same,growth inhibition,[11]; at 100.0 µM,97% (active)
same,growth inhibition,[12]; at 1.2 µM,-5%
same,growth inhibition,[12]; at 3.7 µM,-2%
same,growth inhibition,[12]; at 11.0 µM,-10%
same,growth inhibition,[12]; at 33.0 µM,49%
same,growth inhibition,[12]; at 100.0 µM,97% (active)
same,growth inhibition,[13]; at 1.2 µM,2%
same,growth inhibition,[13]; at 3.7 µM,-15%
same,growth inhibition,[13]; at 11.0 µM,-13%
same,growth inhibition,[13]; at 33.0 µM,41%
same,growth inhibition,[13]; at 100.0 µM,96% (active)
same,growth inhibition,[14]; at 1.2 µM,-4%
same,growth inhibition,[14]; at 3.7 µM,-9%
same,growth inhibition,[14]; at 11.0 µM,-17%
same,growth inhibition,[14]; at 33.0 µM,73% (active)
same,growth inhibition,[14]; at 100.0 µM,98% (active)
same,growth inhibition,[15]; [17],99% (active)
same,growth inhibition,[15]; [18],99% (active)
same,growth inhibition,[15]; at 50.0 µM,90.3% (active)
same,growth inhibition,[16]; at 1.2 µM,15%
same,growth inhibition,[16]; at 3.7 µM,21%
same,growth inhibition,[16]; at 11.0 µM,15%
same,growth inhibition,[16]; at 33.0 µM,68%
same,growth inhibition,[16]; at 100.0 µM,98% (active)
O=C1C(=O)N(c2ccccc2)[C@@]2(c3ccccc3)C(=Nc3ccccc3)OC(c3ccccc3)=C12,growth inhibition,[1]; at 1.2 µM,0%
same,growth inhibition,[1]; at 3.7 µM,0%
same,growth inhibition,[1]; at 11.0 µM,3%
same,growth inhibition,[1]; at 33.0 µM,4%
same,growth inhibition,[1]; at 100.0 µM,40%
same,growth inhibition,[2]; at 1.2 µM,-2%
same,growth inhibition,[2]; at 3.7 µM,-1%
same,growth inhibition,[2]; at 11.0 µM,-1%
same,growth inhibition,[2]; at 33.0 µM,2%
same,growth inhibition,[2]; at 100.0 µM,31%
same,growth inhibition,[3]; at 1.2 µM,-3%
same,growth inhibition,[3]; at 3.7 µM,-1%
same,growth inhibition,[3]; at 11.0 µM,2%
same,growth inhibition,[3]; at 33.0 µM,31%
same,growth inhibition,[3]; at 100.0 µM,84% (active)
same,growth inhibition,[4]; at 1.2 µM,-3%
same,growth inhibition,[4]; at 3.7 µM,-1%
same,growth inhibition,[4]; at 11.0 µM,80% (active)
same,growth inhibition,[4]; at 33.0 µM,94% (active)
same,growth inhibition,[4]; at 100.0 µM,97% (active)
same,growth inhibition,[5]; at 1.2 µM,-1%
same,growth inhibition,[5]; at 3.7 µM,-2%
same,growth inhibition,[5]; [17],0%
same,growth inhibition,[5]; at 11.0 µM,0%
same,growth inhibition,[5]; at 33.0 µM,3%
same,growth inhibition,[5]; [18],4%
same,growth inhibition,[5]; at 50.0 µM,21.6%
same,growth inhibition,[5]; at 100.0 µM,36%
same,growth inhibition,[6]; at 1.2 µM,-2%
same,growth inhibition,[6]; at 3.7 µM,-1%
same,growth inhibition,[6]; [17],-30%
same,growth inhibition,[6]; at 11.0 µM,0%
same,growth inhibition,[6]; at 33.0 µM,6%
same,growth inhibition,[6]; [18],45%
same,growth inhibition,[6]; at 50.0 µM,10.5%
same,growth inhibition,[6]; at 100.0 µM,41%
same,growth inhibition,[7]; at 1.2 µM,-1%
same,growth inhibition,[7]; at 3.7 µM,1%
same,growth inhibition,[7]; at 11.0 µM,3%
same,growth inhibition,[7]; at 33.0 µM,8%
same,growth inhibition,[7]; at 100.0 µM,57%
same,growth inhibition,[8]; [17],49%
same,growth inhibition,[8]; [18],96% (active)
same,growth inhibition,[8]; at 50.0 µM,52%
same,growth inhibition,[9]; at 1.2 µM,2%
same,growth inhibition,[9]; at 3.7 µM,0%
same,growth inhibition,[9]; at 11.0 µM,1%
same,growth inhibition,[9]; at 33.0 µM,9%
same,growth inhibition,[9]; at 100.0 µM,47%
same,growth inhibition,[10]; [17],-1%
same,growth inhibition,[10]; [18],21%
same,growth inhibition,[10]; at 50.0 µM,32.9%
same,growth inhibition,[11]; at 1.2 µM,-1%
same,growth inhibition,[11]; at 3.7 µM,-6%
same,growth inhibition,[11]; [17],-5%
same,growth inhibition,[11]; at 11.0 µM,-5%
same,growth inhibition,[11]; at 33.0 µM,-5%
same,growth inhibition,[11]; [18],9%
same,growth inhibition,[11]; at 50.0 µM,4.75%
same,growth inhibition,[11]; at 100.0 µM,20%
